Compound activity as filed in PubChem BioAssay.
Only some compounds are listed: those with a hit (about 8.1% of all), similar ones and a draw of the others.
Shh pathway inh – Sonic Hedgehog pathway inhibition. Shh-LIGHT2 Gli-luciferase reporter, 30 h. inhibition, % (no concentration beside the values). hit rate 2.1% among 22,000;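 active = mean inhibition across valid replicates above about 65%, limit read from the data; inconclusive = mean under the limit, yet half or more replicates past it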;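 note: pathway switched on by Shh-conditioned medium diluted 1 in 25 in low serum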
MITF inh – MITF inhibition; AID 2240; hit rate 0.28% among 37,000; TRPM1 promoter luciferase, luminescence, 24 h; inhibition, % (concentration not given with the values); in the data active = inhibition above about 85%; inconclusive = no clear call, values can overlap the other calls; inactive = below about 68%;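 note: human melanocyte line stably carrying TRPM1 promoter luciferase reporter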
NOMO-1 viab – STK33 inhibitor candidate reducing NOMO-1 cell viability | NOMO-1 AML viability, CellTiter-Glo luminescence, 72 h | inhibition, % (no concentration beside the values) | hit rate 7.5% among 37,000 | AID 2330; in the data active = inhibition above about 80%; inconclusive = no clear call, values can overlap the other calls
An asterisk follows results filed as active; ? = inconclusive; · = no result given.

SMILES	Shh pathway inh	MITF inh	NOMO-1 viab
O=C(CSc1nc(O)cc(=O)[nH]1)N(c1ccccc1)c1ccccc1	·	-10.3	-38.4
O=C(Nc1ccccc1)Nc1ccccc1	-56.4	-9.7	35.9
COc1cccc2c1C(=O)c1c(O)c3c(c(O)c1C2=O)C[C@@](O)(C(=O)CO)C[C@@H]3O[C@H]1C[C@H](N)[C@H](O)[C@H](C)O1	90.4*	70.9	98.6*
Cn1c(O)c(C=Nc2cccc(Cl)c2)c2ccccc21	·	7.3	35.2
CC12CCC(C(=O)NCCN3CCOCC3)(OC1=O)C2(C)C (centres undefined)	·	-13.6	1.0
C[C@@H]1CN([C@H](C)CO)C(=O)c2cccc(NC(=O)CCCCCC(=O)Nc3ccccc3N)c2O[C@@H]1CN(C)C(=O)Nc1ccc(F)cc1	·	-19.6	30.1
COc1ccc(CCN2CCC(Nc3nc4ccccc4n3Cc3ccc(F)cc3)CC2)cc1	39.7	-10.4	113.9*
COc1ccc(S(=O)(=O)Nc2ccc3c(c2)CC(=O)N([C@H](C)CO)C[C@@H](C)[C@H](CN(C)Cc2ccc(-c4ccccc4)cc2)O3)cc1	-7.4	-1.4	72.0
Cc1noc(C)c1S(=O)(=O)Nc1ccc2c(c1)C(=O)N([C@H](C)CO)C[C@H](C)[C@@H](CN(C)Cc1ccc(C(=O)Nc3ccccc3N)cc1)OCCCC[C@@H](C)O2	·	0.1	127.3*
C=CC(C)(O)CC/C=C(\C)C(=O)OC1C(CO)OC(OC2OC=CC3(O)C(OC(=O)C4=COC(OC5OC(CO)C(O)C(O)C5O)C5C(C)CCC45)C4OC4(C)C23)C(O)C1O (centres undefined)	24.7	·	·
CC(Oc1ccc(Br)cc1)C(=O)Nc1ccccc1[N+](=O)[O-] (centres undefined)	·	-11.6	-14.2
Cc1cc(N(CC(=O)Nc2ccc(F)c(Cl)c2)S(C)(=O)=O)ccc1Br	·	46.9	92.8*
N#Cc1c(SCC(=O)c2ccc(F)cc2)nsc1SCC(=O)c1ccc(F)cc1	80.9*	7.5	30.3
C[C@H]1CN([C@@H](C)CO)C(=O)c2cccc(NC(=O)C3CCCCC3)c2O[C@@H]1CN(C)Cc1ccc(C(F)(F)F)cc1	-39.9	-12.7	91.0*
COc1ccc(NC(=O)CSc2nc3c(cc2C#N)CCCCC3)cc1	·	2.0	10.1
CC/C=C\C/C=C\C/C=C\C/C=C\C/C=C\C/C=C\CCC(=O)O	-31.8	0.7	6.0
COc1ccc(S(=O)(=O)Nc2ccc3c(c2)CC(=O)N([C@H](C)CO)C[C@H](C)[C@H](CN(C)Cc2ccc(-c4ccccc4)cc2)O3)cc1	·	9.0	88.3*
C[C@@H]1CN([C@H](C)CO)C(=O)Cc2cc(NC(=O)Nc3ccc4c(c3)OCO4)ccc2O[C@H]1CN(C)S(=O)(=O)c1ccc(F)cc1	-15.5	3.4	18.4
C[C@H]1CN([C@@H](C)CO)C(=O)Cc2cc(NS(=O)(=O)c3cn(C)cn3)ccc2O[C@@H]1CN(C)Cc1ccncc1	·	-5.6	19.7
C[C@@H]1CN([C@H](C)CO)C(=O)c2cc(N(C)C)ccc2O[C@H]1CN(C)Cc1ccc(Cl)c(Cl)c1	-46.8	9.5	96.7*
C[C@@H]1O[C@@H](O[C@H]2[C@H](O[C@H]3CC[C@@]4(C)C(CC[C@]5(C)C4CC=C4C6CC(C)(C)CC[C@]6(C(=O)O[C@@H]6O[C@H](CO[C@@H]7O[C@H](CO)[C@@H](O[C@@H]8O[C@@H](C)[C@H](O)[C@@H](O)[C@H]8O)[C@H](O)[C@H]7O)[C@@H](O)[C@H](O)[C@H]6O)CC[C@]45C)[C@]3(C)CO)OC[C@H](O)[C@@H]2O)[C@H](O)[C@H](O)[C@H]1O (some centres undefined)	-7.7	·	·
Cc1cc(C)c(C#N)c(SCC(O)CS(=O)(=O)c2ccc(C(C)(C)C)cc2)n1 (centres undefined)	·	5.0	24.4
COC1C=CC23c4cc5c(cc4CN(C[C@H]2O)[C@@H]3C1)OCO5 (some centres undefined)	50.6	54.4	?
Cc1cc(N(CC(=O)Nc2cc(C(F)(F)F)ccc2Cl)S(C)(=O)=O)ccc1Br	·	-0.5	58.7
O=C(Nc1ccccc1)Nc1ccc(Cl)cc1SCc1ccccc1	18.4	12.8	?
SMILES	Shh pathway inh	MITF inh	NOMO-1 viab
CCn1c(SCC(=O)c2ccc(OC)cc2)nnc1-c1cc2cccc(OC)c2o1	·	27.0	12.4
C[C@H](CO)N1C[C@H](C)[C@H](CN(C)Cc2ccc(C(=O)O)cc2)Oc2c(NC(=O)c3cnccn3)cccc2C1=O	-6.1	-1.4	2.2
O=C(CCN1CCN(CCO)CC1)N1c2ccccc2Sc2ccc(C(F)(F)F)cc21	·	13.8	16.5
OC(c1cc(C(F)(F)F)nc2c(C(F)(F)F)cccc12)C1CCCCN1 (centres undefined)	12.3	4.1	129.3*
CN(C)Cc1ccc(C(=O)Oc2ccc(C(C)(C)C)cc2)cc1	·	1.2	114.6*
CCOC(=O)c1cccc(NC(=O)COc2ccc(Br)cc2)c1	·	8.7	27.5
C[C@@H]1CN([C@H](C)CO)C(=O)c2cccc(NC(=O)Nc3ccc4c(c3)OCO4)c2O[C@H]1CN(C)C(=O)Nc1cccc2ccccc12	21.1	7.6	0.0
